These results are taken from paper PMC7862700, “An all-to-all approach to the identification of sequence-specific readers for epigenetic DNA modifications on cytosine”.

What all share (assay): DAPPL (digital affinity profiling via proximity ligation, sequencing); 10 mM Tris-HCl pH 7.5, 50 mM NaCl, 1 mM DTT, 4% glycerol, room temperature, 30 min; GST-TFs on glutathione beads, 16-mer random dsDNA library, 0.1% formaldehyde crosslink after washing; high values mean tight binding
Test [1] concerns the target T1, FEV (Homo sapiens, UniProt Q99581 1-238).
T1 sequence: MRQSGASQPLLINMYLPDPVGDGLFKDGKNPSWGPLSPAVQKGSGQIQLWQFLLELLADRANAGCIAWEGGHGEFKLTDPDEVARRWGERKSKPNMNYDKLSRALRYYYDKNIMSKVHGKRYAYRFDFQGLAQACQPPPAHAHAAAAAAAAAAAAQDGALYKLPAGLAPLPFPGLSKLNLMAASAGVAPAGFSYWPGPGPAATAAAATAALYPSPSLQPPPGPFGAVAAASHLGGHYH
As to conditions: protein: recombinant; tags: N-terminal GST; dsDNA, one strand shown. Summed up:
(§1)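 Binding signal is each hexamer's read frequency for a factor divided by its frequency in the tag-only sample. The factors were GST-fused human transcription factors from yeast, captured on glutathione beads, DNA-barcoded and pooled with that sample. Pools were incubated with 200 nmole of a random double-stranded 16-mer DNA library in Tris/NaCl/DTT/glycerol buffer at room temperature for 30 min, then washed, crosslinked with 0.1% formaldehyde, proximity-ligated with BsaI/T4 ligase (1 h, 37 °C), PCR-amplified and sequenced on an Illumina NextSeq500.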

Test [2] has as its target ETV5 (Homo sapiens, UniProt P41161 1-510). As to conditions: protein: recombinant; tags: N-terminal GST; dsDNA, one strand shown. In short, it runs like this:
as §1

The target of test [3] is HSF1 (Homo sapiens, UniProt Q00613 1-529). As to conditions: protein: recombinant; tags: N-terminal GST; chain copies: 3; dsDNA, one strand shown. Summed up: as §1
The target of test [4] is T2, SPIC (Homo sapiens, UniProt Q8N5J4 1-248).
T2 sequence: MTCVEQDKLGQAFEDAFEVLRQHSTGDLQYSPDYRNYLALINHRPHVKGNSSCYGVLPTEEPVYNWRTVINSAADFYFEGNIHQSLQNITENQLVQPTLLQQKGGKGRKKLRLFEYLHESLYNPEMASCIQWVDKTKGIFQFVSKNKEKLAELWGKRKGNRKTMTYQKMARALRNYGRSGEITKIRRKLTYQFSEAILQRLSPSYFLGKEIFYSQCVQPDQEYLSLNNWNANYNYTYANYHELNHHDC
As to conditions: protein: recombinant; tags: N-terminal GST; dsDNA, one strand shown. Summed up:
as §1

In test [5] the target is ELF4 (Homo sapiens, UniProt Q99607 1-663). The settings on record: protein: recombinant; tags: N-terminal GST; dsDNA, one strand shown. In short, it runs like this: as §1
Test [6] addresses T3, ELK4 (Homo sapiens, UniProt P28324-2 1-405).
T3 sequence: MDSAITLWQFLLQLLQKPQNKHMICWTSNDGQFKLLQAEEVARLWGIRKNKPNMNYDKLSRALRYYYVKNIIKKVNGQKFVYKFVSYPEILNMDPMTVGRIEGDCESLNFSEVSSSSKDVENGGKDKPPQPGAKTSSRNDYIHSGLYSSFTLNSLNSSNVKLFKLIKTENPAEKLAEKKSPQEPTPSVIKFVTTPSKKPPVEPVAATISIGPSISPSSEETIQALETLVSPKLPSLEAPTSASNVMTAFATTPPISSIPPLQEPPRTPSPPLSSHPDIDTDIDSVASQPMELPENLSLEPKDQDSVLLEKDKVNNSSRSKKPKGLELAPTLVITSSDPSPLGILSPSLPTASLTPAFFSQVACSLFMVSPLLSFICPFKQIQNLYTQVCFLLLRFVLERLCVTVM
The settings on record: protein: recombinant; tags: N-terminal GST; dsDNA, one strand shown. Summed up: as §1

Test [7] addresses T4, ETV2 (Homo sapiens, UniProt O00321 1-342).
T4 sequence: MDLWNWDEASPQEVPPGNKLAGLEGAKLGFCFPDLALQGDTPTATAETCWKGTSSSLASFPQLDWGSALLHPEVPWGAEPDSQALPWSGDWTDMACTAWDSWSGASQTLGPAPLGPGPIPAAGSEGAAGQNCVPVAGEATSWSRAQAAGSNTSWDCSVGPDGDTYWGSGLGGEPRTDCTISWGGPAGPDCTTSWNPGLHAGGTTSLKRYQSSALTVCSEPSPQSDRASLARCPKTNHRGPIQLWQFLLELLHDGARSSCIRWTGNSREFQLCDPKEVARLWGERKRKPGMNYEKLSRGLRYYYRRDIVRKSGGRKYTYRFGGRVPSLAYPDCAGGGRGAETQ
As to conditions: protein: recombinant; tags: N-terminal GST; dsDNA, one strand shown. Summed up: as §1

For test [8], the target named is T5, ELF3 (Homo sapiens, UniProt P78545 1-371).
T5 sequence: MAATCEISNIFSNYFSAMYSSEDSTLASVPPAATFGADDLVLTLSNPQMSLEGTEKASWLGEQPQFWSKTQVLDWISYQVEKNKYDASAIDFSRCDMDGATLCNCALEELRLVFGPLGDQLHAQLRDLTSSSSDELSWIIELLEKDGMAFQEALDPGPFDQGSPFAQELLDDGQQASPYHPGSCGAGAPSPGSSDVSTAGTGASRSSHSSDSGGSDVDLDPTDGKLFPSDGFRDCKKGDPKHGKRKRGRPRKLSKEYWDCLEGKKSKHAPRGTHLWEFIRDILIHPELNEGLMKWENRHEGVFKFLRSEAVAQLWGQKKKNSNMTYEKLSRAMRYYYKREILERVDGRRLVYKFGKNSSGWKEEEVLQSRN
As to conditions: protein: recombinant; tags: N-terminal GST; dsDNA, one strand shown. In short, it runs like this: as §1

In test [9] the target is CRX (Homo sapiens, UniProt O43186 1-299). As to conditions: protein: recombinant; tags: N-terminal GST; dsDNA, one strand shown. Summed up:
as §1

Test [10] concerns the target ETV1 (Homo sapiens, UniProt P50549 1-477). As to conditions: protein: recombinant; tags: N-terminal GST; dsDNA, one strand shown. Summed up: as §1
Test [11] addresses T6, ERF (Homo sapiens, UniProt P50548 1-548).
T6 sequence: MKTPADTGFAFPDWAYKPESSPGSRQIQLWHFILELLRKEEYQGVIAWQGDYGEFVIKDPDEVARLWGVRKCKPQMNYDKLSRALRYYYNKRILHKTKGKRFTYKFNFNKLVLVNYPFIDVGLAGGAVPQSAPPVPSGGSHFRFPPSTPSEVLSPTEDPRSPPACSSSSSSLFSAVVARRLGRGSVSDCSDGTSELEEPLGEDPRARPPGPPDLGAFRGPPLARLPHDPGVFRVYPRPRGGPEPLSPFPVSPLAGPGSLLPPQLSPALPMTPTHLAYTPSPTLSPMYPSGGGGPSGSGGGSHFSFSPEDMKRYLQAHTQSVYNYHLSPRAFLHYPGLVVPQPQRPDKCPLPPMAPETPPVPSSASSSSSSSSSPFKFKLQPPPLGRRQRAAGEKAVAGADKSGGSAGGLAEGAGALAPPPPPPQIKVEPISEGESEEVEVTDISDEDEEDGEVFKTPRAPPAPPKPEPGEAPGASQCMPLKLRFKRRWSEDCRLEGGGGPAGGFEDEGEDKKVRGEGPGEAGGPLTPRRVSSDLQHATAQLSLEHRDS
The settings on record: protein: recombinant; tags: N-terminal GST; dsDNA, one strand shown. In short, it runs like this: as §1

For test [12], the target named is T7, ETV3L (Homo sapiens, UniProt Q6ZN32 1-361).
T7 sequence: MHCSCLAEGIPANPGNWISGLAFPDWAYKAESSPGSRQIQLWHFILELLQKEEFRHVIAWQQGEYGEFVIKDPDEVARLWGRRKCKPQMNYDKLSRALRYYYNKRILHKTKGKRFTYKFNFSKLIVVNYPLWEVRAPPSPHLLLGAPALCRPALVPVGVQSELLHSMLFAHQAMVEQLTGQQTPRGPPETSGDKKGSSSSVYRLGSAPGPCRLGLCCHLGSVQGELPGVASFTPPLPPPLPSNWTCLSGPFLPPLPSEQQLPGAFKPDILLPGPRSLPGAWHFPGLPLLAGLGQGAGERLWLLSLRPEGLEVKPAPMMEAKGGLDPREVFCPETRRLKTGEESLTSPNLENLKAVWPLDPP
The settings on record: protein: recombinant; tags: N-terminal GST; dsDNA, one strand shown. In short, it runs like this: as §1

The target in test [13] is T8, ETS2 (Homo sapiens, UniProt P15036 1-469).
T8 sequence: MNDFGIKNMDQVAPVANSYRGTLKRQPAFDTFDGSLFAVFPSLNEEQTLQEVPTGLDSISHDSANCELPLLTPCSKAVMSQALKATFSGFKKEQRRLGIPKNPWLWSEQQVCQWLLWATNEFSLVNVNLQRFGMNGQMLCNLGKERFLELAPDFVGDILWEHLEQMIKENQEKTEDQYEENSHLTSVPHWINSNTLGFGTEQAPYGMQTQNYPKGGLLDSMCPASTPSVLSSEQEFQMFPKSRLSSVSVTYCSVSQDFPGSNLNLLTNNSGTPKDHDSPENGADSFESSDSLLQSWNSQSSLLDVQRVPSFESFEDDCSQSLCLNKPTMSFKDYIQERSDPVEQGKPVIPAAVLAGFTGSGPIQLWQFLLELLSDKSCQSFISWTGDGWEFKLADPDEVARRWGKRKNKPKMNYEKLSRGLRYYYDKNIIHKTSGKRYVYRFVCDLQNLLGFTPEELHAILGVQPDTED
The settings on record: protein: recombinant; tags: N-terminal GST; dsDNA, one strand shown. In short, it runs like this: as §1

The target in test [14] is T9, SPDEF (Homo sapiens, UniProt O95238 1-335).
T9 sequence: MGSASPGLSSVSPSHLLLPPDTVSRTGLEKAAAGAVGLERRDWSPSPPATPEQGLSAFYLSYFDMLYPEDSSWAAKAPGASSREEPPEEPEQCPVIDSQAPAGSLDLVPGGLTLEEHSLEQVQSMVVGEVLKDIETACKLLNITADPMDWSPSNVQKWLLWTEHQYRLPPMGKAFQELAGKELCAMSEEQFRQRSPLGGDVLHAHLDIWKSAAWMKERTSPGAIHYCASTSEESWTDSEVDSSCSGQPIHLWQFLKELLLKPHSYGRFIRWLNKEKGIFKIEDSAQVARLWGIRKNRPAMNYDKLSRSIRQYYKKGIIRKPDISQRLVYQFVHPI
As to conditions: protein: recombinant; tags: N-terminal GST; dsDNA, one strand shown. In short, it runs like this: as §1

Test [15] has as its target T10, ETV7 (Homo sapiens, UniProt Q9Y603 1-341).
T10 sequence: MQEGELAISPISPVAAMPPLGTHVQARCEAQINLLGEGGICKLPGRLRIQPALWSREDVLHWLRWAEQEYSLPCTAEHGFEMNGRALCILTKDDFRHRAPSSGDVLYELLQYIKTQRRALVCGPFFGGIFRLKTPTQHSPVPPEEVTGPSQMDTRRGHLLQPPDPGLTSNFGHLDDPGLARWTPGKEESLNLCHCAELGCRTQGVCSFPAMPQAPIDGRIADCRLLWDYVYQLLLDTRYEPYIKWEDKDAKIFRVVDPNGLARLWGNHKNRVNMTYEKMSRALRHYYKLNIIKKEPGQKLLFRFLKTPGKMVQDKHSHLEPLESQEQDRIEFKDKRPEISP
As to conditions: protein: recombinant; tags: N-terminal GST; dsDNA, one strand shown. In short, it runs like this: as §1

Test [16] has as its target T11, ELF5 (Homo sapiens, UniProt Q9UKW6-2 1-255).
T11 sequence: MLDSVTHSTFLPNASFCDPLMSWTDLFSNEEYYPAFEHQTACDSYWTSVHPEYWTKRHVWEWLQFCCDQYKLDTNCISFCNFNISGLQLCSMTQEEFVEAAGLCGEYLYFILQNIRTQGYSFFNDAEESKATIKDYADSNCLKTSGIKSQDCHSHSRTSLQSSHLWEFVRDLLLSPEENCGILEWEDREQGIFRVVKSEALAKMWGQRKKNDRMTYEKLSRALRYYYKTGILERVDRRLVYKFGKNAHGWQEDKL
The settings on record: protein: recombinant; tags: N-terminal GST; dsDNA, one strand shown. In short, it runs like this: as §1

Test [17] addresses T12, ETV3 (Homo sapiens, UniProt P41162-2 1-143).
T12 sequence: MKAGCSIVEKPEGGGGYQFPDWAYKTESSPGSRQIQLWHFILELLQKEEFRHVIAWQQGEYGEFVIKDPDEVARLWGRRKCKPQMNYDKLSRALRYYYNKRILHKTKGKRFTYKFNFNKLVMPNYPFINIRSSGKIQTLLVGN
The settings on record: protein: recombinant; tags: N-terminal GST; dsDNA, one strand shown. In short, it runs like this:
as §1

Test [18] deals with ETV6 (Homo sapiens, UniProt P41212 1-452). The settings on record: protein: recombinant; tags: N-terminal GST; dsDNA, one strand shown. In short, it runs like this:
as §1

Chain of HSF1 (Q00613 whole entry): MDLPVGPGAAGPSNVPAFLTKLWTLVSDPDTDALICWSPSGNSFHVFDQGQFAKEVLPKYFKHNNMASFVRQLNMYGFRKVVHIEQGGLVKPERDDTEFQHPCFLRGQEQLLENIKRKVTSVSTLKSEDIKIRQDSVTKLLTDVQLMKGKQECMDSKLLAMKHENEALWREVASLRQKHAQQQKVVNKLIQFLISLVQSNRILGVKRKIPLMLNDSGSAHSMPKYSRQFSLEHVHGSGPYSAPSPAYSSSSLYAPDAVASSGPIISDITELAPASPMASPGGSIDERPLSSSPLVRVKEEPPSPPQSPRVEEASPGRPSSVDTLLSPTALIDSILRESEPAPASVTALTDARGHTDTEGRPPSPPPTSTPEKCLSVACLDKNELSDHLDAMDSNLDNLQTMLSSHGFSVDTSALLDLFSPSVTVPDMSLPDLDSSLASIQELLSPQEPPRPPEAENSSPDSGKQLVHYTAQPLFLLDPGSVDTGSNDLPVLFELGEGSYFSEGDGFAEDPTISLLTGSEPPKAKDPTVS
Chain of ETV6 (P41212 whole entry): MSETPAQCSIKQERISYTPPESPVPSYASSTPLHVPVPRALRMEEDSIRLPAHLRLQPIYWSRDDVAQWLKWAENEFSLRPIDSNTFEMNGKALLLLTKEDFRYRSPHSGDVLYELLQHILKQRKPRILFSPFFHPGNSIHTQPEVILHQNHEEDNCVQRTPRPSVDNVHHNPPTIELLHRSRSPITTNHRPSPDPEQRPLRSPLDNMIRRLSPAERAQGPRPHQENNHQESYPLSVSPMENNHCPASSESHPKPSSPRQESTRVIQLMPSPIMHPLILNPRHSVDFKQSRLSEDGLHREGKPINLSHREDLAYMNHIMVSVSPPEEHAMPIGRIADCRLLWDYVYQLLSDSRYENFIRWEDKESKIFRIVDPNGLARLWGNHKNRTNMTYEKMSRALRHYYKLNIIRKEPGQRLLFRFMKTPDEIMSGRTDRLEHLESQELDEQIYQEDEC
Chain of CRX (O43186 whole entry): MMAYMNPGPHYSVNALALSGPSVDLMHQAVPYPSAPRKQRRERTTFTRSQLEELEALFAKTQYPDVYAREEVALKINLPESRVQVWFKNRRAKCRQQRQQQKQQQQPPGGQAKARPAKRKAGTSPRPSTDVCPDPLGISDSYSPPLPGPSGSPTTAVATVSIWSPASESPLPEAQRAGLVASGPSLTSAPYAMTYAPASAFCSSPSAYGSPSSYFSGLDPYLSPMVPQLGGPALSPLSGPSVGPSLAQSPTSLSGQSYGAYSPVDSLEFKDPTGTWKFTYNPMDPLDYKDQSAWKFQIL
Chain of ETV5 (P41161 whole entry): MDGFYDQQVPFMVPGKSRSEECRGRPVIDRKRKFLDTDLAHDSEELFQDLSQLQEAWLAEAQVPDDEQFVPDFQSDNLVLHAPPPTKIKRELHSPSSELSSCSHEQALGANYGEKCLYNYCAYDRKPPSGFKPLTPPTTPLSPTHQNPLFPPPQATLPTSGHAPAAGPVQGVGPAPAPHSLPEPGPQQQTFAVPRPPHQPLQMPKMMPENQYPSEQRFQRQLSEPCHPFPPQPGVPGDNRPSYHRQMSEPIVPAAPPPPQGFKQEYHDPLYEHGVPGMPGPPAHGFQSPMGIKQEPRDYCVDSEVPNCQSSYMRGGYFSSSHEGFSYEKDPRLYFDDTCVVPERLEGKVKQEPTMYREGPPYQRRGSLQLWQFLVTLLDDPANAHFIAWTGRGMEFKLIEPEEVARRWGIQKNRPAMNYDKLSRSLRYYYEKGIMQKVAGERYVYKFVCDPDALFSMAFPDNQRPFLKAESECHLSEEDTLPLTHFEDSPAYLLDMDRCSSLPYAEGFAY
Chain of ETV1 (P50549 whole entry): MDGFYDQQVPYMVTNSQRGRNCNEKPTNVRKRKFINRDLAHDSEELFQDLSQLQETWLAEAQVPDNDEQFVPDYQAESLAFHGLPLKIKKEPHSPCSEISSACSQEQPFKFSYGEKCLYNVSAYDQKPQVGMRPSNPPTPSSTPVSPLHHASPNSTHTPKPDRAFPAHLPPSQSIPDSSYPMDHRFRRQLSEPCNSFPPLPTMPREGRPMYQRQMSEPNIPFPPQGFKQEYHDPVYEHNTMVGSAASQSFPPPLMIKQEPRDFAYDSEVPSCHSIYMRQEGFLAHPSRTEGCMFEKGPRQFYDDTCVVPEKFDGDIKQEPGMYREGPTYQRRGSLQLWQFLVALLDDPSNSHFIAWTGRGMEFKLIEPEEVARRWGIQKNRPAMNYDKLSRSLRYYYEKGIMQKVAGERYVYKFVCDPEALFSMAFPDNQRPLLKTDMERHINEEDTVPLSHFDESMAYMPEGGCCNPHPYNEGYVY
Chain of ELF4 (Q99607 whole entry): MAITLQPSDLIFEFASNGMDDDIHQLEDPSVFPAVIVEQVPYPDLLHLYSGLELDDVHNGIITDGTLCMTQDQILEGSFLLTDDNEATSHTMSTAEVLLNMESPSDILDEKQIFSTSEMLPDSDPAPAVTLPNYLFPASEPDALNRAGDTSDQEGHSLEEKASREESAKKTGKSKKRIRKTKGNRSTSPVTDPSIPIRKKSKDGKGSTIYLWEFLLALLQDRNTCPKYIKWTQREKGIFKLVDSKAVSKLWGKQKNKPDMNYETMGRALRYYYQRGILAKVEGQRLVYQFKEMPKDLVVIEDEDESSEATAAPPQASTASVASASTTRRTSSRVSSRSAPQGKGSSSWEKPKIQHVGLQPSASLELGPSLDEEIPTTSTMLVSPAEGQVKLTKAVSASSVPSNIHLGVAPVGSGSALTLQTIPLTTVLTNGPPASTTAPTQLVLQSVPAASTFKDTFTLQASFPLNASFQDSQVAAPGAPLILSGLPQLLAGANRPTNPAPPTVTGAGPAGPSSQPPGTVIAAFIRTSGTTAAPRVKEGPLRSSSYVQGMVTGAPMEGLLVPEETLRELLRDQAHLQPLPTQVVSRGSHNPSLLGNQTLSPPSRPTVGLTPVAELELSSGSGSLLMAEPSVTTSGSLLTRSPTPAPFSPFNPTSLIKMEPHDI

As for TTCTCG, the binding signal in test [1] is 1.35 fold enrichment (6-mer frequency, TF over GST control); in [2], 1.29 fold enrichment (6-mer frequency, TF over GST control); in test [3], 4.96 fold enrichment (6-mer frequency, TF over GST control); in [4], 1.32 fold enrichment (6-mer frequency, TF over GST control); in [5], 1.51 fold enrichment (6-mer frequency, TF over GST control); in test [6], 1.5 fold enrichment (6-mer frequency, TF over GST control). The binding signal was 1.4 fold enrichment (6-mer frequency, TF over GST control) in test [7]; 1.57 fold enrichment (6-mer frequency, TF over GST control) in test [8]; 2.17 fold enrichment (6-mer frequency, TF over GST control) in [9]; 1.29 fold enrichment (6-mer frequency, TF over GST control) in test [10]; 1.27 fold enrichment (6-mer frequency, TF over GST control) in test [11]; 1.46 fold enrichment (6-mer frequency, TF over GST control) in test [12]. The binding signal was 1.45 fold enrichment (6-mer frequency, TF over GST control) in [13]; 1.34 fold enrichment (6-mer frequency, TF over GST control) in test [14]; 1.48 fold enrichment (6-mer frequency, TF over GST control) in test [15]; 1.47 fold enrichment (6-mer frequency, TF over GST control) in test [16]; 1.27 fold enrichment (6-mer frequency, TF over GST control) in test [17]; 1.36 fold enrichment (6-mer frequency, TF over GST control) in [18].
